# Screening results (PubChem BioAssay)
# CYP2C19 act: activators of human cytochrome P450 2C19. P33261. recombinant CYP2C19, luciferin-H EGE luminescence; active compounds read high; 0 = fully inhibited enzyme, 1 = untreated enzyme. activation factor at 5 µM. 96,000 tested, under 10 active. AID 1025;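 active = activation factor of at least 2 at 5 µM in the primary screen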;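 also: 0 = wells with 2.5 mM tranylcypromine and 1 = vehicle-only wells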
# Target sequence (P33261 whole entry, looked up): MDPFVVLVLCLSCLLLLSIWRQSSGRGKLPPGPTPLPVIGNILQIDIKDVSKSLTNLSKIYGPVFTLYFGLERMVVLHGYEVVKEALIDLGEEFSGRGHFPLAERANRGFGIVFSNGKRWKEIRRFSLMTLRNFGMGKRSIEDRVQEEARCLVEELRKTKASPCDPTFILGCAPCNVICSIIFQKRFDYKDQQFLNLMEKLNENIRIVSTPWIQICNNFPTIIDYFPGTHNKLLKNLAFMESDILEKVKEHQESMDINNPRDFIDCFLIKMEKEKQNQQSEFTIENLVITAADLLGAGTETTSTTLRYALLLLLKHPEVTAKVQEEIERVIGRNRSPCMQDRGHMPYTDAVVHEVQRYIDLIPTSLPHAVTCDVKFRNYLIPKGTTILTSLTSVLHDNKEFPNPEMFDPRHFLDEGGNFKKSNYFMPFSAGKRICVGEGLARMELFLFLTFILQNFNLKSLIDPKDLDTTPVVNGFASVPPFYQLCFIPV
# CYP2C9 act: increases human cytochrome P450 2C9 activity. activation factor at 5 µM. P11712. 1.4% of 96,000 active. recombinant CYP2C9, luciferin-H conversion, luminescence; active compounds read high; factor 1 = untreated enzyme, 0 = blocked;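 active = activation factor of 2 or more for CYP2C9 at a 5 µM dose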;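 also: 0 = sulfaphenazole-blocked wells and 1 = vehicle-only wells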
# CYP2C19 inh: inhibitors of human CYP2C19; P33261; 21% of 96,000 active; AID 778; inhibition, % at 5 µM; CYP2C19 Supersomes, luciferin-H EGE luminescence, 30 min;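 active = CYP2C19 inhibition above a set limit at 5 µM in the primary screen, cut at about 50% in these data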;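 also: plate controls were negative control wells for no effect and 2.5 mM tranylcypromine positive control for full effect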
# CYP2C9 inhib: blocks human cytochrome P450 2C9 | CYP2C9 Supersomes, luciferin-H conversion, luminescence | AID 777 | 20% of 96,000 active | inhibition, % at 5 µM;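 active = blocking of liver enzyme CYP2C9 beyond about 50% at 5 µM, limit read from the data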
# Pyk2 oligo antag: Pyk2 (human) oligomerization antagonism. Q14289. AID 1347419. Q293 cells, Pyk2 FERM NanoBiT luminescence; active compounds read low. z-score (the deposit names both 25 µM and 10 µM). 0.83% of 99,000 active;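 active = Z-score of -3 or lower, scaled per plate to the spread of control and sample wells; inactive = z-score above -3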;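 also: negative z-score means lost luminescence so less FERM oligomerization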
# Active calls of the source: *; x = no result shown. An excerpt weighted towards active compounds, which were near 28% of everything screened.
SMILES,CYP2C19 act,CYP2C9 act,CYP2C19 inh,CYP2C9 inhib,Pyk2 oligo antag
Cc1c(Cl)cccc1NC(=S)NCc1ccc(Cl)cc1,x,x,x,x,-1.7
Cc1ccc(OCc2nnc(SCC(=O)NCc3ccccc3)n2C)cc1,0.9,0.8,7,22,3.3
COc1ccc(-c2n[nH]c(C)c2-c2cnn(-c3ccccc3)c2)c(O)c1C,0.6,0.5,39,52*,-0.7
Cc1ccccc1-n1nc(C)c2cc(C(=O)N3CCN(S(=O)(=O)c4ccc(Cl)cc4)CC3)sc21,0.5,0.3,47,66*,-0.27
COc1ccc(Cc2nn3c(-c4ccccc4Br)nnc3s2)cc1,0.1,0.7,90*,26,-1.2
O=C(OCC(=O)c1ccc[nH]1)c1ccc(S(=O)(=O)N2CCCCCC2)cc1,1,0.7,4,28,1.9
CCS(=O)(=O)c1ccc2oc(SCC(=O)NC3CCCC(C)C3C)nc2c1 (stereo unspecified),0.5,0.5,52*,46,0.44
CCCn1c(=O)c(F)cn(Cc2ccc(OC)c([N+](=O)[O-])c2)c1=O,0.7,0.7,29,26,0.75
Cc1ccc(S(=O)(=O)NNC(=S)Nc2ccccc2)cc1,0.7,0.6,28,35,-0.41
Cn1cccc1Cc1nnc(SCC(=O)NCC2CCCO2)n1CCc1ccccc1 (stereo unspecified),1.1,1.1,-9,-6,0.27
COc1ccccc1CNC(=O)c1ccc(NS(C)(=O)=O)cc1,1.2,2*,-16,-96,-0.71
O=C(Nc1ccc(-n2cnnn2)cc1)C1CCC1,0.5,0.6,51*,39,-0.07
Cc1cc(C)n(S(=O)(=O)c2cc(C)c(C)cc2C)n1,0.8,1,18,-4,-0.78
COc1cccc(C(=O)Nc2ccc(-c3nnc(-c4ccco4)o3)cc2)c1,0.3,0.6,65*,43,-1.9
C=CCn1c(SCC(=O)Nc2ccc3c(c2)OCO3)nnc1-c1cc(Br)ccc1O,0.5,0.2,49,82*,-1.6
COc1ccc(C2C(C#N)=C(C)NC3=C2C(=O)CC(C)(C)C3)c(OC)c1 (stereo unspecified),0.9,0.6,13,39,-2.4
COc1cc(C2NC(=O)NC(C)=C2C(=O)OC2CCCCC2)cc(Br)c1O (stereo unspecified),0.2,0,79*,96*,-1.2
COc1ccccc1N1CCN(C(=O)c2cc(C3CC3)on2)CC1,0.2,0.2,81*,77*,x
CCOC(=O)c1ccccc1NC(=O)CSc1nc(N)cc(N)n1,x,x,x,x,-0.07
Cc1nnc(NC(=O)C2C3C=CC(O3)C2C(=O)O)s1 (stereo unspecified),0.9,0.9,11,6,x
COc1ccc(NC(=O)C2CC(=O)N(C)C(=Nc3ccc4c(c3)OCO4)S2)cc1 (stereo unspecified),x,x,x,x,-1.6
CC1=Nn2c(nnc2-c2cccs2)SC1,0.9,0.8,8,22,0.24
Cc1cc(C)c(C#N)c(Oc2ccc(F)cc2)n1,0.9,0.9,13,13,-0.49
CCn1c(SCC(=O)Nc2cc(C)on2)nnc1-c1ccccc1,x,x,x,x,0.58
COc1cccc(-c2cc(C(=O)NCc3ccco3)no2)c1,1,1.7,-3,-66,0.56
SMILES,CYP2C19 act,CYP2C9 act,CYP2C19 inh,CYP2C9 inhib,Pyk2 oligo antag
Clc1ccccc1-c1nc(N/N=C/c2cccnc2)c2ccccc2n1,0.6,0.3,41,69*,-1.6
CC(C)OCCCNS(=O)(=O)c1ccc2c(c1)OCCO2,0.2,2.2*,77*,-124,-0.07
COCCN1C(=O)c2ccc(C(=O)NCc3cccnc3)cc2C1=O,1,1,-4,-2,-0.3
CCN(CC)C(=O)CN1C(=O)C2(OCC(C)(c3ccccc3)CO2)c2ccccc21 (stereo unspecified),0.1,0.2,86*,77*,0.57
CCCCc1nc(SCC(=O)Nc2ccc(S(N)(=O)=O)cc2)n[nH]1,0.8,0.6,20,39,0.61
O=C(c1cc2ccccc2oc1=O)N(Cc1ccc2c(c1)OCO2)Cc1ccco1,0,0.1,96*,92*,-2.4
C(=C\c1ccccc1)/CN1CCN(c2ncnc3c2oc2ccccc23)CC1,0.9,0.6,13,40,0.52
Clc1ccc(-c2nnc3sc(-c4ccc(Br)o4)nn23)c(Cl)c1,0.4,0.8,58*,21,0.18
COC(=O)C1(S(=O)(=O)c2cccc3nsnc23)CC1,x,x,x,x,-0.35
Cc1ccc2c(Cl)c(C(=O)NCc3cccnc3)sc2c1,0.6,0.6,44,38,-1.2
CC(C)Cn1c(=O)c2c(nc3n2CCCN3CCc2ccccc2)n(C)c1=O,0.1,0.1,85*,93*,-0.62
Nc1cc(Cl)ccc1C(=O)OCC(=O)NC1CCS(=O)(=O)C1 (stereo unspecified),0.8,1.1,24,-9,-0.61
CSC(=NCCCN1CCOCC1)NS(=O)(=O)c1cccs1,1,1.2,-3,-15,-0.67
COC(=O)CC(NC(=O)c1ccc(C)cc1)c1ccc2c(c1)OCO2 (stereo unspecified),0.2,0.3,78*,68*,-1.1
COc1ccc(S(=O)(=O)N2CCC(C(=O)N3CCc4ccccc4C3)CC2)cc1C,0.5,0.7,50,32,0.11
Cc1ccccc1C(=O)c1cccn1CC(=O)NCCN1CCN(c2cccc(C)c2C)CC1,0.2,0.5,83*,46,1.1
Cc1cc(C)n(CCCNCC(O)c2ccccc2)n1 (stereo unspecified),0.9,1,8,5,1.9
Cc1c(/C=N/NC(=O)c2cc(=O)[nH]c(=O)[nH]2)c2ccccn2c1C(=O)c1ccccc1,0.9,0.5,9,50*,-1.6
CC(C)NS(=O)(=O)c1ccc(OCC(=O)Nc2cccc3ccccc23)cc1,0.1,0.2,88*,82*,0.46
CCn1c(SCc2cccc(C)c2)nnc1-c1ccccc1,0,1,97*,5,-0.52
COc1ccc(N(CC(=O)Nc2ccc3c(c2)OCCO3)S(=O)(=O)c2c(C)noc2C)cc1,0.8,0.7,20,26,-1.9
Cn1c(=O)oc2cc(S(=O)(=O)N3CCCC(C(=O)NCc4cccs4)C3)ccc21 (stereo unspecified),0.8,0.7,24,27,x
CCCCC(NC(C)=O)c1nc2ccccc2n1CCCC (stereo unspecified),0.9,0.9,11,6,-0.33
N#CC1=C(N)C(C#N)(C#N)C2(C(=O)Nc3ccccc32)C2CCCC=C12 (stereo unspecified),0.6,0.4,35,55*,-0.64
CCOc1ccc(NC(=S)NCCCn2ccnc2)cc1,x,x,x,x,-0.71
CN(C)c1nc(OCCNC(=O)COc2ccccc2Cl)nc(N(C)C)n1,x,x,x,x,-0.12
Cc1noc(C)c1CSc1nnc2scc(-c3ccccc3)n12,0.9,0.9,10,9,0.15
CCC(=O)Nc1ccc(NC(=O)CSc2nnnn2C(C)C)cc1,1,0.3,-2,68*,-0.03
